KB-V1 MDR tox: kills drug-selected multidrug resistant KB-V1 cells; KB-V1 MDR cells viability, CellTiter-Glo, 72 h; Potency, µM (top dose mostly 46.1 µM), most hits filed as cytotoxic; 3.4% of 400,000 active; also: % is scaled to controls: 0 for no effect and ±100 for the full control effect; nearly all actives have a fitted effect of over 60% in size
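Luminescent ATP read-out (CellTiter-Glo, 10 min) measures survival of drug-selected KB-V1 MDR cells after 72 h, 37 degrees C compound exposure. Medium: phenol-red-free DMEM, 10% FBS. Values from fitted concentration-response curves.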
SW480 rereplic: DNA re-replication induction in SW480 cells | 1.8% of 340,000 active | Potency, µM (series often up to 46.1 µM), for inactives: at the highest dose re-replication activation, usual class: activators | SW480 DNA re-replication, Hoechst DNA content imaging, 48 h; also: % of control where 0% means no effect; nearly all actives have a fitted effect of over 55% in size
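Image-based read-out: total Hoechst fluorescence of nuclei (405 nm excitation, 500-530 nm emission), with hits raising the fraction of high-intensity nuclei. SW480 colon cells incubated 48 hr with compounds at 37 C.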
MCF10A rereplic: DNA re-replication induction in MCF 10a cells. MCF 10A DNA re-replication, Hoechst nuclear intensity, 48 h. Potency, µM (highest dose often 46.1 µM), inactives show at the top dose activity, positive = re-replication, actives largely listed as activators. 2.9% of 350,000 active. AID 624296; also: % of control where 0% means no effect; nearly all actives have a fitted effect of over 50% in size
KB-3-1 cytotox: kills parental KB-3-1 adenocarcinoma cells; KB-3-1 viability, CellTiter-Glo ATP luminescence, 72 h; Potency, µM (top dose mostly 46.1 µM), usual class: cytotoxic; 1.4% of 400,000 active; also: % is scaled to controls: 0 for no effect and ±100 for the full control effect; nearly all actives have a fitted effect of over 60% in size
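KB-3-1 parental drug-naive adenocarcinoma cells in DMEM/10% FBS, incubated 72 h at 37 C with pin-transferred compounds across a concentration series. Viability by CellTiter-Glo luminescence; concentration-response curves fitted after normalization.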
ELG1 DNA repair: ELG1-dependent DNA repair inhibition; 2.3% of 330,000 active; Potency, µM (titrated, usually from 46.1 µM), for the others: top-dose activity change, negative = inhibition, most hits filed as inhibitors; HEK293T ELG1-luciferase reporter, luminescence, 16 h; DNA damage induced by 5-fluorouridine; AID 504467; also: % is scaled to controls: 0 for no effect and ±100 for the full control effect; nearly all actives have a fitted effect of over 55% in size
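Quantitative HTS, concentration-response format. 2,000 cells/well co-treated with 5-fluorouridine and compound, 16 hr in 5% CO2 at 37 °C; ONE-Glo luminescence read after 30 min.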
* = called active by the depositor; i = inactive; ? = inconclusive; nt = no result shown; ! = repeats disagree; [ ] = remark or other dose. Compounds with a hit are over-represented: about 8.1% of the library has one in this group of screens. Calls follow the shape of the dose curve; as a rule, active = well fitted curve in the direction sought with a large enough effect; inconclusive = small, poorly fitted or top-dose-only effect, or another doubt; inactive = no such curve, though single readings can be large; an effect the other way counts as inactive or inconclusive. Potency is read from the fitted curve at half-maximal effect.

SMILES | KB-V1 MDR tox | SW480 rereplic | MCF10A rereplic | KB-3-1 cytotox | ELG1 DNA repair
CC(C)NC(=O)Nc1nnc([C@@H]2C[C@H](O)[C@@H](CO)O2)s1 | i | nt | nt | i | nt
COC(=O)c1sc(S(=O)(=O)NCc2cccs2)c(C(=O)OC)c1C | i | -4.7% | 0.3% | i | 14.6µM*
CC1CCc2c(c3ccccc3n2C(=O)CCl)C1 (stereo not drawn) | ? | 6.3% | 18.4µM* | ? | ?
CSCCC(NS(=O)(=O)c1ccc2c(c1)c(=O)n(C)c(=O)n2C)C(=O)NC1CCN(Cc2ccccc2)CC1 (stereo not drawn) | i | ? | -3.6% | i | 8.0%
CC(=O)Nc1ccc(N2C(C(C)=O)=NN(c3ccc(Cl)cc3)C2c2sccc2C)cc1 (stereo not drawn) | ? | ? | 23.1µM* | i | 6.2%
O=S(=O)(CCOc1ccccc1)c1nc2ccccc2[nH]1 | i | 23.8% | 5.8µM* | ? | ?
O=C(CN1CCN(c2ncc(C(F)(F)F)cc2Cl)CC1)N1CCN(c2ncc(C(F)(F)F)cc2Cl)CC1 | i | ? | ? | ? | ?
Cc1ccc(NC(=O)c2cccc(OCc3c(C)noc3C)c2)cc1S(=O)(=O)Nc1ccccc1Cl | 7.31µM* | ? | ? | i | ?
COc1cc(SC)ccc1C(=O)NCCOc1ccc(Cl)cc1 | 20.6µM* | -3.7% | 22.2% | i | -15.4%
CCc1nn(-c2ccccc2)c2c1-c1cc(OC)c(OC)cc1C1(N2)C(=O)Nc2ccccc21 (stereo not drawn) | ? | ? | 20.6µM* | i | 20.6µM*
Cc1cc(S(=O)(=O)NC[C@H]2O[C@@H](n3cnc4c(N)ncnc43)[C@H](O)[C@@H]2O)c(C)s1 | i | 16.0% | ? | i | -14.0%
c1cc(CSc2nnc(-c3ccc4c(c3)OCO4)o2)ccn1 | 23.1µM* | -4.9% | -9.1% | i | ?
CN(C)C(CNC(=O)c1ccc2nc[nH]c2c1)c1ccccc1 (stereo not drawn) | i | -31.6% | -3.8% | i | ?
C#CCOCCOCCOCCNc1nc(N2CCN(C(=O)CCCCCCCCCCNC(=O)[C@@H]([C@H](C)O)n3cc(C)nn3)CC2)nc(N2CCN(C(=O)CCCCCCCCCCNC(=O)[C@@H]([C@H](C)O)n3cc(C)nn3)CC2)n1 | i | 2.2% | 13µM* | ? | ?
COc1ccc(-n2nnnc2SC(C)C(=O)NCC(=O)Nc2ccc(F)c(F)c2F)cc1 (stereo not drawn) | ? | 0.5% | -1.8% | i | ?
Cc1ccc2oc3c(c(=O)c2c1)C(c1cccc(Br)c1)N(Cc1ccco1)C3=O (stereo not drawn) | i | ? | ? | i | -1.7%
O=C(Nc1nc(-c2cccc3ccccc23)cs1)c1cnccn1 | ? | ? | 18.4µM* | i | -0.4%
Cc1ccc(-c2nnn(CC(=O)N3CCCc4ccccc43)n2)cc1 | i | 3.3% | 3.4% | i | 1.4%
Cc1cccc(NC(=O)C2CCN(c3cnccn3)CC2)c1 | i | nt | nt | ? | nt
Cc1ccc2c(c1)c1c3n2CCN[C@H]3CCC1 | nt | -3.5% | ? | nt | nt
O=C1CC2(CCCCC2)CC(=O)N1CCc1ccccc1 | i | 1.2% | 11.8% | i | nt
Cc1ccc(S(=O)(=O)N2CCCCC2CCNC(=O)C(=O)NCC2CCCO2)cc1 (stereo not drawn) | 5.8µM* | 4.0% | -0.1% | i | 4.1%
CC1CCC(=O)N(CCSc2ccccc2)CC1 (stereo not drawn) | ? | -41.7% | ? | i | ?
COc1ccc(C(=O)c2ccc(Cl)cc2)cc1 | i | -5.2% | 1.1% | i | ?
CCOc1ccc(/C=C2/Sc3ccc(C(=O)N4CCOCC4)cc3N(C)C2=O)cc1OC | ? | ? | ? | i | 8.2µM*
SMILES | KB-V1 MDR tox | SW480 rereplic | MCF10A rereplic | KB-3-1 cytotox | ELG1 DNA repair
O=C(O)c1ccc(N/N=C/C2=C(N3CCOCC3)C(=C\c3ccccc3)/CC2)cc1 | i | 18.4µM* | ? | i | ?
Cc1cc(C)c(NC(=O)CNC(=O)c2ccc(-n3cncn3)c([N+](=O)[O-])c2)c(C)c1 | i | -94.1% | 2.6% | i | 22.7%
CCCCC[C@@H](C)N1C[C@H](COCc2ccccc2)Oc2cc(N3CC[C@@H](N(C)C)C3)ccc2S1(=O)=O | 16.4µM* | nt | nt | ? | nt
COc1cc(/C=C2\SC(=S)N(CCC(=O)Nc3cccc(O)c3)C2=O)cc(OC)c1OC | i | -2.6% | ? | i | ?
CN(C)C(=O)c1ccc(-c2n[nH]c(=O)c3ccccc23)cc1 | i | -1.9% | 0.82µM* | i | ?
Cc1cccc(N2CCN(C(=O)C3CCCN(S(=O)(=O)c4cnc[nH]4)C3)CC2C)c1 (stereo not drawn) | i | 8.7% | ? | i | 23.1µM*
C[C@H](CO)N1C[C@H](C)[C@@H](CN(C)S(=O)(=O)c2ccccc2)Oc2ccc(NC(=O)C3CC3)cc2C1=O | i | 7.7% | -20.6% | i | 18.3µM*
